Test results reported in ChEMBL document CHEMBL3988442, “University of Dundee, Small-Polar-MMV Screening Library” (2021).
The whole screen tested about 48,000 compounds, of which about 13,000 (27%) showed an effect of 50% or more. The list shows a part of the results.

System: Wolbachia pipientis
Assay: Anti-Wolbachia Cell-Based Screen
Type: functional
Set-up: scale not given: in the data most compounds retested in dose-response had high values
Details: 5 µM

SMILES | Percent Effect [%]
COc1ccc(CN2CCCC2Cn2nc(C)nc2C)cc1F (stereo not given) | -0.5946
CCC(=O)NC(CC)c1ccccc1C (stereo not given) | 115.1
CCS(=O)(=O)CCNc1nc(C2CCCC2)nc2c1cnn2C | 3.087
CCc1cc(N2CCCNCC2)n2nc(C)c(C)c2n1 | 3.882
COC(=O)c1ccc2c(-c3ccnc(NCCO)n3)c[nH]c2c1 | 85.03
Cc1n[nH]c(CN2CCN(CC3CC3)[C@@H]3CS(=O)(=O)C[C@@H]32)n1 | 6.272
O=C(O)C(F)(F)F.c1ccc(CN2CCCn3nnc(Cn4cccc4)c3C2)nc1 | -7.39
CNC(=O)[C@@H]1[C@H]2CN(Cc3ccccn3)CCN2C[C@H]1c1ccccc1 | 121
CN1CCN(C2COC3(CCN(c4ccc(C#N)cc4)CC3)C2)CC1.O=C(O)C(F)(F)F (stereo not given) | 99.27
CCC(CC)CN1CCC(n2cc(C3CCCC3)nn2)CC1 | 4.235
CCn1nc(C)c(NC(=O)C(C)C)c1C | -2.093
CC(C)OCCN1CCC(Nc2ncccn2)CC1 | 110.1
Cc1ccc(CNC(CCO)C2CCCCC2)nc1 (stereo not given) | 14.22
O=C(O)C(F)(F)F.O=C([C@H]1COC[C@H]2CN(C3CCCCC3)C[C@H]21)N1CCOCC1 | -10.34
CC(C)(CO)Nc1cc(-c2ccncc2)ncn1 | 106.2
Cc1nnc2n1CCN(c1nc3ccccc3o1)C2 | 7.974
CN(CCN1CCCCCC1)Cc1cnc(N)nc1 | -0.8813
Cc1ccc(CSc2nc(N)cc(NCC(=O)N3CCNCC3)n2)cc1 | 0.4693
CN(C)c1nc(NCc2cccnc2N)ncc1F | 20.84
COc1cc(CN2CC[C@@H](N3CCCCCC3)[C@H](O)C2)cc(Cl)c1OC | 100.3
CCCc1cc(=O)n(CC(N)=O)c(-n2nc(C)cc2C)n1 | 12.11
CC(C)N(C)Cc1nnc2n1CCN(S(=O)(=O)C1CC1)CC2.O=C(O)C(F)(F)F | -7.825
Cc1ccc(C)c(OC2CCN(C(=O)CNc3ccccc3Cl)CC2)c1 | 209.6
CC1(C)CN(Cc2nnc(-c3cccnc3)o2)CC[C@]1(C)O | -0.3969
O=C(O)C(F)(F)F.O=C(c1cnccn1)N1C[C@@H]2CCN(c3cnccn3)C[C@@H]2C1 | 21.49

SMILES | Percent Effect [%]
O=C1CC(NS(=O)(=O)N2CCOCC2)CN1CCc1ccccc1 (stereo not given) | 3.785
Cc1ccc(C(=O)N2CCC[C@@H]2Cn2nnc3c(O)nc(C)nc32)cc1 | 116
COCCN(Cc1ccoc1)C(=O)c1ccc(Cl)s1 | 106
CCn1cc(CN2CCN(Cc3cccc(OC)c3)C(=O)C2)cc1C#N | -7.886
O[C@H]1COCCN(Cc2cccc3c2OCO3)C1 | -4.774
CC(C)(C)c1cc(C(=O)N2CCOC(c3cnccn3)C2)[nH]n1 (stereo not given) | 139
O=C(Cc1cccnc1)N1CCC(c2nnc(-c3ccccn3)o2)CC1 | 116.7
CCN(CC)S(=O)(=O)N1CCCC1CC(=O)c1cccs1 (stereo not given) | 1.947
COC[C@H](C)Nc1cc(C)c2ccc(SC)cc2n1 | 11.13
CCCc1cc(C(=O)N2C[C@@H](C)[C@](O)(C3CCC3)C2)[nH]n1 | -1.382
NC(=O)CN1C(=O)CO[C@H]2CN(Cc3ccc(C(F)(F)F)cc3)C[C@H]21 | -2.639
O=C(NCc1ccccn1)Nc1ccc2[nH]nnc2c1 | -4.844
CN(C)Cc1nc(C(C)(C)NC(=O)c2ccnn2C)no1 | 0.5486
Cc1nc(CN2CCC3(CC2)NC(=O)CC3c2ccncc2)cs1.O=C(O)C(F)(F)F.O=C(O)C(F)(F)F (stereo not given) | 104.7
CNC(=O)c1cc(NC(=O)NC(C)CCc2cccn2C)ccc1F (stereo not given) | 0.1416
COc1ccc(CN2C[C@@H]3CN(S(=O)(=O)C4CC4)C[C@@H]3C2=O)cc1 | -20.01
CCN(CC)C(=O)CN1CCCC(c2nc(C)c3c(n2)N(C)CCC3)C1 (stereo not given) | 160
O=C(Nc1cnn(CCN2CCOCC2)c1)c1ccccn1 | -4.684
Cc1nc(C2CCCN(C(=O)c3ccco3)C2)no1 (stereo not given) | 13.92
Cc1nc(CN(C)C2CCN(CCCOc3ccccc3C)C2)no1 (stereo not given) | 109.1
CC(C)CNC(=O)C[S+]([O-])Cc1csc(C2CCCCC2)n1 (stereo not given) | -4.765
COCCOCCNC(=O)N1CCN(c2ccccc2C#N)CC1 | 9.744
COCc1noc(-c2nn(-c3ccc(F)cc3)c3c2CCC3)n1 | -5.396
CCN1C[C@H]2CCN(C(C)=O)CC[C@H]2S1(=O)=O | 7.241
COc1cc(CNCCn2cccn2)c2c(c1)CC(C)O2 (stereo not given) | -3.376
